A short description of assay [1]: GFP-Q80 aggregate reduction, neuronal-like cells, cell-based, NGF-treated PC12, GFPQ80 (AID 1614).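 Further: lower means fewer inclusions and 0 means no inclusions at all.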 The note with it: PC12 NGF-treated GFP-polyQ80 inclusion reduction.
The nature of assay [2]: viability loss in pontine glioma line – cell-based, SU-DIPG-XIII, MIPE4.0, CellTiter-Glo, qHTS, dose response (AID 1347061; cut-off not given, nearly all actives have AC50 up to about 37 µM;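 further: cells exposed to compound for 48 hours before readout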). The conditions noted are these: CellTiter-Glo ATP luminescence. (In general: ATP-based viability assays read luminescence as a measure of living cells.)
Assay [3] is described as follows: viability loss in pontine glioma line – cell-based, JHH-DIPG-1, MIPE4.0, CellTiter-Glo, qHTS, dose response (AID 1347062; cut-off not given, nearly all actives have AC50 up to about 27 µM). The note with it: JHH-DIPG-1 viability, CellTiter-Glo ATP luminescence.
A short description of assay [4]: growth inhibition of DIPG cells – cell-based, MIPE4.0 library, CellTiter-Glo luminescence, qHTS (AID 1347066; cut-off not given, nearly all actives have AC50 up to about 30 µM;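 further: cells exposed to compound for 48 hours before readout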). The note with it: SU-DIPG-VI viability, CellTiter-Glo ATP luminescence.
Assay [5] in a line: compounds altering circadian rhythm period length – cell-based, LOPAC library, luminescence reporter (AID 2774; call rule not given here;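 further: values are relative to mean of DMSO wells on each plate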). The note with it: circadian reporter cells, at 7 µM, actives lie on both sides.
The test system of assay [6] is Hepatitis C virus NS3 helicase. Description: blockers of NS3h binding to ssDNA – biochemical, fluorescence polarization, LOPAC1280 library, primary screen (AID 687035; in the data active means inhibition above about 37%). The conditions noted are these: Purified HCV NS3 helicase, Cy5-dT15 ssDNA binding fluorescence polarization; stronger effect = higher value; concentration not given here. In general terms: Polarisation of emitted light reports the rotation of a fluorescent probe.

Assay [7] can be described thus: compounds altering Cy5-DNA-NS3h complex signal – biochemical, LOPAC1280, artefact control for HCV NS3 helicase inhibitor project (AID 687037; call rule not given here). The conditions noted are these: Cy5-DNA-NS3h complex fluorescence interference counterscreen. (In general: A counterscreen serves to expose hits that act by an unwanted route or on another target.)
Assay [8] is described as follows: JHH-DIPG-1 glioma cell viability, MIPE5.0 library, CellTiter-Glo luminescence, qHTS (AID 1347067; cut-off not given, nearly all actives have AC50 up to about 26 µM;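 further: cells exposed to compound for 48 hours before readout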). The conditions noted are these: JHH-DIPG-1 glioma viability, CellTiter-Glo ATP luminescence.
Assay [9] can be described thus: growth inhibition of DIPG cells – cell-based, MIPE5.0 library, qHTS (AID 1347068; cut-off not given, nearly all actives have IC50 up to about 30 µM). The note with it: SU-DIPG-XXV viability.
Assay [10] is described as follows: blockers of cellular phospholipid synthesis – cell-based, LOPAC library, screen 4, primary screen (AID 1347384; call rule not given here). The note with it: animal cells, phospholipid biosynthesis inhibition screen; at 10 µM.
The nature of assay [11]: growth inhibition, single agent or in combination, cell-based, chromothripsis tumors, cisplatin or BGB combos (AID 1671449).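 Further: cells exposed for 96 hours; 0% = vehicle DMSO and 100% = killing by high DMSO.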 The conditions noted are these: LFS_MB_P medulloblastoma cells.
A short description of assay [12]: growth inhibition, single agent and combos, cell-based, chromothripsis tumors, cisplatin or BGB combos (AID 1671450).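 Further: cells exposed to compound for four days; 0% = vehicle DMSO and 100% = cell killing by high DMSO.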 The conditions noted are these: HDN33 neuroblastoma cells, stronger effect = higher value.
Assay [13] in a line: growth inhibition, single agents and combos, HTB85, cell-based, BGB or cisplatin IC20 combos, synergistic combos for chromothripsis tumors (AID 1671453).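 Further: cells exposed for 96 hours before readout; 0% = vehicle DMSO and 100% = high DMSO killing control.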 The note with it: HTB85 osteosarcoma cells, drug combinations, stronger effect = higher value.
Assay [14] can be described thus: growth inhibition, MDA-MB-436, cell-based, BGB or cisplatin combos, synergistic combos for chromothripsis tumors (AID 1671458; call rule not given here;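 further: cells exposed for 96 hours; 0% = vehicle DMSO and 100% = killing by high DMSO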). The conditions noted are these: MDA-MB-436 breast carcinoma growth inhibition, drug combinations, stronger effect = higher value.
The nature of assay [15]: BT084 cell growth, single and combined drugs, ICGC_MB145, cisplatin and BGB IC40 combos (AID 1671461).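 Further: cells exposed to drugs for 96 hours; 0% = vehicle DMSO and 100% = high DMSO full killing control.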 The note with it: BT084 medulloblastoma cells, drug combinations, stronger effect = higher value.
The nature of assay [16]: RCMB18 cell growth, single agent and combined, cisplatin and BGB IC40 combos (AID 1671462).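 Further: cells exposed to compound for four days.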 The note with it: RCMB18 medulloblastoma cells, stronger effect = higher value.
Assay [17] in a line: CRL1545 cell growth, single agent and combined, cisplatin and BGB IC20 combos (AID 1671464).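 Further: cells exposed to compound for 96 hours before readout; 0% = vehicle DMSO and 100% = high DMSO killing control.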 The conditions noted are these: CRL1545 osteosarcoma cells, stronger effect = higher value.
A short description of assay [18]: P. berghei load reduction in hepatocytes – cell-based, HepG2, luciferase luminescence, HepG2 viability, primary screen (AID 624349; in the data active means parasite load remaining mostly below about 12%, no sharp cut-off; inactive means mostly above about 10%;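 further: 100% = mean of DMSO negative control wells on the same plate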). The note with it: P. berghei liver stage in HepG2, luciferase luminescence, concentration not given here; parasite load remaining: stronger effect = lower value; viability: measured here: HepG2 viability without parasites.
Assay [19] can be described thus: viability loss in pontine glioma line – cell-based, SU-DIPG-IV, MIPE4.0, CellTiter-Glo, qHTS, dose response (AID 1347063; cut-off not given, nearly all actives have AC50 up to about 30 µM;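 further: compound exposure lasted 48 hours before the viability readout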). The note with it: CellTiter-Glo ATP luminescence.
Assay [20] is described as follows: viability loss in pontine glioma line – cell-based, SU-DIPG-XVII, MIPE5.0, CellTiter-Glo, qHTS, dose response (AID 1347060; cut-off not given, nearly all actives have AC50 up to about 26 µM;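 on AC50: cells exposed to compound for 48 hours before viability readout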). The note with it: CellTiter-Glo ATP luminescence.
The mark [21] stands for this setting: at 0.5 µM, stronger effect = higher value.
The mark [22] stands for this setting: measured here: combination with BGB IC20, at 0.005 µM.
The mark [23] stands for this setting: measured here: combination with BGB IC40, at 0.005 µM.
[24] abbreviates: measured here: combination with BGB IC40, at 0.05 µM.
[25] abbreviates: measured here: combination with cisplatin, at 0.5 µM, stronger effect = higher value.
Where [26] appears, read: measured here: combination with cisplatin, at 5 µM, stronger effect = higher value.
[27] abbreviates: measured here: with BGB IC20 combination, at 0.5 µM.
[28] abbreviates: measured here: with cisplatin IC20 combination, at 0.5 µM.
Where [29] appears, read: measured here: with BGB IC20, at 0.5 µM.
[30] abbreviates: measured here: with BGB IC20, at 5 µM.
Where [31] appears, read: measured here: with cisplatin IC20, at 0.5 µM.
[32] abbreviates: measured here: with cisplatin IC20, at 5 µM.
Where [33] appears, read: measured here: BGB combination, at 0.5 µM.
The mark [34] stands for this setting: measured here: BGB combination, at 5 µM.
Setting [35] is: measured here: cisplatin combination, at 0.5 µM.
[36] abbreviates: measured here: cisplatin combination, at 5 µM.
The mark [37] stands for this setting: cisplatin combination, at 0.5 µM.
Setting [38] is: measured here: BGB IC40 combination 0.05 uM, at 0.05 µM.
Setting [39] is: measured here: BGB IC40 combination, at 0.05 µM.
The mark [40] stands for this setting: measured here: combination with cisplatin, at 0.5 µM.

Several values for one entry are separate records, joined by “and”; a condition that tells them apart may be missing. Identical values can stand only once. Records with an inconclusive call do not appear. Activity calls are given as the source filed them. Unless noted, no stated cut-off is given here; in the data, active means inhibition above about 80%; inactive means the rest.

For the compound `COc1ccccc1OCC(O)COC(N)=O` (stereo not drawn), the inclusion score in assay [1] turned out to be 2. The compound was called inactive in assay [2], in [3] and in [4].
In [1], `Cc1onc(-c2c(Cl)cccc2Cl)c1C(=O)N[C@@H]1C(=O)N2[C@@H]1SC(C)(C)[C@@H]2C(=O)O` had an inclusion score of 2.
The inhibition is the change of the read-out against control, counted positive when it falls. For `O=c1[nH]cc(F)c(=O)[nH]1`, in assay [1], the inclusion score turned out to be 2. In addition, the period change in assay [5] was 0.215 h (inactive). The inhibition in assay [6] is -1% (inactive); in assay [11] (setting [21]), 4.15% (inactive); in assay [11] (setting [22]), 0.419%; in assay [11] (setting [23]) it was -26%; in assay [11] (setting [24]), -17%; in assay [11] (setting [25]), 59.2%. The inhibition was -27.9% in assay [11] (setting [26]); 30.6% in assay [12] (BGB combo, at 5 µM); 16.5% (inactive) in [12] (at 0.5 µM); 40.1% in assay [12] (cisplatin combo, at 5 µM); -26.4% in [12] (setting [27]); 0.453% in [12] (setting [28]). For the same compound, the inhibition in assay [12] (single agent, at 5 µM) is 42.5%; in assay [13] (at 0.5 µM) it was -17.6% (inactive); in assay [13] (setting [29]), -36.1%; in [13] (setting [30]) it was 17.5%; in [13] (setting [31]), -12.5%; in assay [13] (setting [32]), 22.8%. Moreover, the inhibition in [13] (single agent, at 5 µM) was 21.8%; in assay [14] (at 0.5 µM), -17.3% (inactive); in assay [14] (setting [33]) it was -27.5%; in assay [14] (setting [34]), -5.42%; in assay [14] (setting [35]), -20.4%; in assay [14] (setting [36]), 36.2%. Besides, the inhibition is -4.41% (inactive) in assay [15] (at 0.5 µM); -0.838% in [15] (setting [37]); -20.1% in assay [15] (cisplatin combination, at 5 µM); 2.5% in assay [15] (setting [38]); -0.674% in [15] (single agent, at 5 µM); 3% (inactive) in [16] (at 0.5 µM). Moreover, the inhibition was 11.8% in [16] (cisplatin combo, at 5 µM); -17.4% in [16] (setting [39]); 13.9% in assay [16] (setting [40]); 7.41% in [16] (single agent, at 5 µM); -41.5% (inactive) in assay [17] (at 0.5 µM); -0.875% in assay [17] (setting [27]). Besides, the inhibition in [17] (setting [28]) is -61.8%; in [17] (single agent, at 0.05 µM), -3.52%; in [17] (single agent, at 5 µM), 15.8%. In [7], the fluorescence ratio (interference) was 1 (inactive). The result in assay [2], in [3], in assay [4], in assay [8], in [9] and in assay [10] was inactive.
A word on the viability: it is a read-out of living cells in per cent, often relative to untreated cells. Turning to `CN(C)CCc1c[nH]c2ccc(C[C@H]3COC(=O)N3)cc12`, the parasite load remaining in assay [18] is 65.6% (inactive) and 76.6% (inactive) and 61% (inactive). Besides, the viability in assay [18] was 90.7% and 99.3% and 74.3%. Besides, the compound was classed as inactive in [2], in assay [3], in [19] and in [4].
A word on the AC50: it is the concentration at which the activity in the assay is half-maximal. In the case of `COC(=O)Nc1nc2ccc(C(=O)c3ccccc3)cc2[nH]1`, the AC50 in assay [20] was 0.0934 µM (active); in [2], 18.7 µM (active); in assay [8], 0.468 µM (active). Besides, the result in [4] was inactive.
With `CCCCCCNC(=O)n1cc(F)c(=O)[nH]c1=O`, in assay [18], the parasite load remaining was 405% (inactive) and 109% (inactive). The viability in [18] was 90% and 80.4%. The compound was called inactive in [20], in assay [3], in assay [4], in assay [8] and in [10]. Besides, the inhibition in assay [11] (setting [21]) was -27.2% (inactive) and -12.2% (inactive); in [11] (setting [22]) it was -12% and -29.3%; in assay [11] (setting [23]), -26.4% and -7.28%; in assay [11] (setting [24]), -34.3% and -13.5%; in assay [11] (setting [25]), -48.8% and -55.1%; in [11] (setting [26]) it was -34.6% and -25%. Further, the inhibition was 41.9% and 91.3% in assay [12] (BGB combo, at 5 µM); -22% (inactive) and -3.86% (inactive) in assay [12] (at 0.5 µM); 46.1% and 36.7% in [12] (cisplatin combo, at 5 µM); -20.7% and 5.65% in [12] (setting [27]); -11.9% and -1.01% in assay [12] (setting [28]); 90.7% and 52% in assay [12] (single agent, at 5 µM). In addition, the inhibition in assay [13] (at 0.5 µM) was -3.88% (inactive) and -24.5% (inactive); in assay [13] (setting [29]), -6.6% and -67.2%; in assay [13] (setting [30]), 21% and 3.85%; in [13] (setting [31]) it was -9.7% and -6.78%; in assay [13] (setting [32]), 9.85% and 21%; in assay [13] (single agent, at 5 µM) it was 31.6% and 31.5%. For the same compound, the inhibition in [14] (at 0.5 µM) was -3.42% (inactive) and -19.4% (inactive); in assay [14] (setting [33]), -7.14% and -19.3%; in assay [14] (setting [34]), 9.33% and -1.4%; in assay [14] (setting [35]), -19.1% and -44.2%; in assay [14] (setting [36]), 33.3% and 25.8%; in assay [15] (at 0.5 µM) it was -1.98% (inactive) and -19.4% (inactive). For the same compound, the inhibition is -28.3% and -28.4% in [15] (setting [37]); -14.4% and -69.9% in assay [15] (cisplatin combination, at 5 µM); -34% and -12% in assay [15] (setting [38]); 6.42% and -7.55% in assay [15] (single agent, at 5 µM); -8.71% (inactive) and -17.6% (inactive) in [16] (at 0.5 µM); -32.4% and 29.2% in assay [16] (cisplatin combo, at 5 µM). Besides, the inhibition in assay [16] (setting [39]) is -13.3% and -15%; in [16] (setting [40]), -7.21% and -15.6%; in assay [16] (single agent, at 5 µM), 54.2% and -12.5%; in [17] (at 0.5 µM), -38.9% (inactive) and -6.62% (inactive); in [17] (setting [27]), -31.2% and -14.7%; in assay [17] (setting [28]), -45.1% and -2.6%. Also, the inhibition was -9.97% and 20.9% in assay [17] (single agent, at 0.05 µM); -10.7% and 10.5% in assay [17] (single agent, at 5 µM).

(Values after PubChem BioAssay.)
